Results filed as inconclusive are left out. Values without a mark were called inactive. Active and inactive are the calls of the source. Calls come from the whole dose curve; as a rule, active = well fitted inhibition curve with a large enough effect; inconclusive = small, poorly fitted or top-dose-only effect; inactive = flat fitted curve, though single readings scatter.
Target: Glutathione peroxidase 1 (Homo sapiens) (UniProt P07203)
Assay: Primary qHTS Assay for Inhibitors of Recombinant Selenoprotein Glutathione Peroxidase 1 (GPX1) (AID 1845191); note: nearly all actives have a fitted effect of over 65% in size
Conditions: recombinant GPX1, GR-coupled NADPH fluorescence, 15 min; series mostly up to 48.8 µM; activity, negative = inhibition: at the top concentration
Outline: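 NADPH consumption tracked by fluorescence at 340/450 nm between t=0 and t=15 min, room temperature. Final mix: 10 nM GPX1, 100 nM glutathione reductase, 1 mM GSH, 0.5 mM NADPH, 0.5 mM cumene hydroperoxide, 0.01% BSA; 30 min compound–enzyme preincubation.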
% is set by controls: 0 for no effect and ±100 for the full control effect.

Glutathione peroxidase 1 (Homo sapiens), sequence (P07203 whole entry, looked up): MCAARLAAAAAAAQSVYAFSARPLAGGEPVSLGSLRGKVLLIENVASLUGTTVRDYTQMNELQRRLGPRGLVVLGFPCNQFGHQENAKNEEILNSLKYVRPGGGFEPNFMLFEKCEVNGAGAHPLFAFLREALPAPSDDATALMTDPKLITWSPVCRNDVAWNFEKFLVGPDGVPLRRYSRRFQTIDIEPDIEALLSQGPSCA

Compound | activity, negative = inhibition [%] | outcome
CCC(=O)O[C@@H]1[C@@H](C)O[C@@H](O[C@H]2[C@H](N(C)C)[C@@H](O)[C@H](O[C@H]3[C@@H](CC=O)C[C@@H](C)[C@@H](OC(C)=O)/C=C/C=C/C[C@@H](C)OC(=O)C[C@@H](OC(=O)CC)[C@@H]3OC)O[C@@H]2C)C[C@]1(C)OC(C)=O | 3.34 | 
CCCCC[C@@H](O)CC[C@H]1[C@@H]2Cc3cccc(OCC(=O)O)c3C[C@@H]2C[C@@H]1O |  | inactive
O=C(O)[C@H]1OC(O)[C@H](O)[C@@H](O)[C@@H]1O (stereo partly specified) | 3.97 | 
CC[C@H](C)[C@@H]([C@@H](CC(=O)N1CCC[C@H]1[C@H](OC)[C@@H](C)C(=O)NCCc1ccccc1)OC)N(C)C(=O)[C@@H](NC(=O)[C@H](C(C)C)N(C)C)C(C)C | -13.3 | 
C=C1CC[C@H](O)C/C1=C\C=C1/CCC[C@]2(C)[C@@H]([C@H](C)CC[C@H](O)C(C)(C)O)CC[C@@H]12 | -25.6 | 
O=c1c2c(c1=O)N(CCP(=O)(O)O)CCCN2 |  | inactive [at 98.3 µM]
O=P(O)(O)OC1C(OP(=O)(O)O)C(OP(=O)(O)O)C(OP(=O)(O)O)C(OP(=O)(O)O)C1OP(=O)(O)O (stereo unspecified) | 3.28 | 
C=CCN1CC[C@]23c4c5ccc(O)c4O[C@H]2[C@@H](OCCOCCOCCOCCOCCOCCOCCOC)CC[C@@]3(O)[C@H]1C5 | 0.708 | 
CC(C)OC(=O)CCC/C=C\C[C@@H]1[C@@H](/C=C/[C@@H](O)COc2cccc(C(F)(F)F)c2)[C@H](O)C[C@@H]1O |  | inactive
COC(=S)NCCn1c([N+](=O)[O-])cnc1C | -7.27 | 
CCc1ccc(N(CC(C)C)S(=O)(=O)c2ccc(OCC3CCOCC3)c(CO)c2)cc1 |  | inactive
